Laboratory results taken from PubChem BioAssay AID1159580 (chemical genetic matrix, 2015).
Among all 5,500 compounds or so, about 2,000 (36%) were called active. Another 18% or so got no clear call; they are omitted. No stated cut-off is given here; in the data, active means normalized growth mostly below about 0.91 (no sharp cut-off); inconclusive means no clear call, values can overlap the other calls; inactive means mostly above about 0.92. The list shows a part of the results.

Assay: chemical genetic growth profiling, strain panel (AID 1159580);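 further: tested at 20 µM; growth read once vehicle control cultures reached saturation at 30 °C; 1 = growth at the plate median or of vehicle wells; lower values mean less growth of the strain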
Settings: S. cerevisiae deletion strains, growth OD

Measured: normalized growth

COc1ccc(C2=C(C(C)=O)C(C)=NC(=S)C2C#N)cc1 (stereo not given)
inactive: locus YAL013W, strain DEP1, active compounds read low 1.01 | locus YBR229C, strain ROT2, active compounds read low 1.02 | locus YCL061C, strain MRC1, active compounds read low 1.01 | locus YDL101C, strain DUN1, active compounds read low 1.05 | locus YDR150W, strain NUM1, active compounds read low 0.933 | locus YEL061C, strain CIN8, active compounds read low 1.04 | locus YGR078C, strain PAC10, active compounds read low 0.993 | locus YHR030C, strain SLT2, active compounds read low 0.947 | locus YHR087W, strain rtc3, active compounds read low 1.04 | locus YJL187C, strain SWE1, active compounds read low 1 | locus YJR043C, strain POL32, active compounds read low 1.04 | locus YJR075W, strain HOC1, active compounds read low 1.01 | locus YKL190W, strain CNB1, active compounds read low 0.987 | locus YLR039C, strain RIC1, active compounds read low 0.977 | locus YLR058C, strain SHM2 (second series), active compounds read low 0.994 | locus YLR085C, strain ARP6, active compounds read low 0.89 | locus YLR262C, strain YPT6, active compounds read low 0.972 | locus YML094W, strain GIM5, active compounds read low 1.12 | locus YMR219W, strain ESC1, active compounds read low 0.998 | locus YMR263W, strain SAP30, active compounds read low 0.905 | locus YMR307W, strain GAS1, active compounds read low 0.702 | locus YNL128W, strain TEP1, active compounds read low 0.983 | locus YNL153C, strain GIM3, active compounds read low 1.03 | locus YNL298W, strain CLA4 (second series), active compounds read low 0.89 | locus YNL322C, strain KRE1, active compounds read low 1 | locus YNR030W, strain Alg12, active compounds read low 0.987 | locus YOL006C, strain TOP1, active compounds read low 0.754 | locus YPL055C, strain LGE1, active compounds read low 0.97 | locus YPL241C, strain CIN2, active compounds read low 0.943
active: locus YPR135W, strain CTF4, active compounds read low 0.356
